Results filed as inconclusive are left out. Where a call stands in place of a potency, no number is given. Calls of active or inactive are those of the source. Calls follow the shape of the full dose curve.
test: qHTS assay to identify small molecule agonists or antagonists of the thyroid stimulating hormone receptor (TSHR) signaling pathway - wild type cell line counter screen (AID 1259384); conditions: HEK293 wild type, cAMP HTRF counter-screen; series mostly up to 92.4 µM
Text: U.S. Tox21 Program National Center for Advancing Translational Sciences [NCATS] NIH Chemical Genomics Center [NCGC] U.S. Environmental Protection Agency [EPA] National Institutes of Environmental Health Sciences [NIEHS] National Toxicology Program [NTP] U.S. Food and Drug Administration [FDA] Tox21 Assay Overview: TSHR is the receptor for thyrotropin (thyroid stimulating hormone or TSH), a member of the glycoprotein hormone family. TSH is released by the anterior pituitary gland and is the main regulator of thyroid gland growth and development. Upon binding circulating thyrotropin, a G-protein signal cascade activates adenylyl cyclase and […] cAMP concentration is increased. cAMP is a key second messenger involved extensively in cellular signal transduction pathways associated with the majority of G-protein coupled receptors (GPCRs). The activation of these GPCRs by neurotransmitters, lipids, nucleotides, peptides and hormones results in the activation or the inhibition of plasma membrane-bound adenylate cyclase through heterotrimeric G-proteins. A cell-based TSHR-Hek293 assay can be used to identify TSHR agonists. To eliminate the false positive compounds identified from screening a cell-based TSHR-Hek293 cell line, cAMP assay in a wild type Hek293 cells was used as a counter screening.
Tox21 Assay Protocol Summary: Hek293 cells (wild type) were dispensed at 800 cells/4 uL/well in 1536-well white plates using a Multidrop dispenser. After the assay plates were incubated at a 37 C/5% CO2 incubator for 18 hrs, 23 nL of compounds dissolved in DMSO, positive controls or DMSO only was transferred to the assay plate by a pin tool, followed by 1 ul medium containing Ro20-1724. After 30 min of incubation at room temperature, 2.5 ul/well of cAMP-d2 and 2.5 ul/well of anti-cAMP-cryptate were added respectively into the assay plates using a Flying Reagent Dispenser. The plates were incubated at room temperature for 1 hr. The fluorescence intensity in the plates was measured using an Envision plate reader. Each test compound was measured at 15 concentrations and in triplicates.

Q: Which Potency does the source give for CCOC(=O)[C@H](CCc1ccccc1)N[C@H]1CCc2ccccc2N(CC(=O)O)C1=O here?
A: inactive

Q: With S=C(S)NCCNC(=S)S as the compound, how does the Potency read?
A: inactive

Q: With CCCCCCOC(=O)CCC as the compound, how does the Potency read?
A: inactive

Q: With CC(=O)OCCc1ccccc1 as the compound, how does the Potency read?
A: inactive

Q: Which Potency does the source give for CC1(C)[C@H]2CC[C@]1(C)[C@H](O)C2 here?
A: inactive

Q: Which Potency does the source give for CCCc1ccccc1 here?
A: inactive

Q: For Cc1ccc(C(=O)C(C)CN2CCCCC2)cc1 (stereo not given), which Potency is on record?
A: inactive

Q: Which Potency does the source give for CC(C)=CCCC(C)CC=O (stereo not given) here?
A: inactive

Q: For CC(C)CCCC(C)CCO (stereo not given), which Potency is on record?
A: inactive

Q: Which Potency does the source give for Cl/C(=C\n1cncn1)c1ccc(Cl)cc1Cl here?
A: inactive

Q: Which Potency does the source give for CCCCOC(=O)c1ccccc1C(=O)OCC(CC)CCCC (stereo not given) here?
A: inactive

Q: Which Potency does the source give for CCC(=O)OC(C)(C)C1CC=C(C)CC1 (stereo not given) here?
A: inactive

Q: With CCCCCCCCCC(=O)OCC as the compound, how does the Potency read?
A: inactive

Q: Which Potency does the source give for CC(=O)O[C@H]1C[C@@H]2CC[C@@H]3[C@H](CC[C@@]4(C)[C@H]3C[C@H]([N+]3(C)CCCCC3)[C@@H]4OC(C)=O)[C@@]2(C)C[C@@H]1N1CCCCC1 here?
A: inactive

Q: Which Potency does the source give for CN(C)CCCOc1nn(Cc2ccccc2)c2ccccc12 here?
A: inactive

Q: Which Potency does the source give for CN1CCC(=C2c3ccccc3C=Cc3ccccc32)CC1 here?
A: inactive

Q: With CC(O)C1CCCCC1 (stereo not given) as the compound, how does the Potency read?
A: inactive

Q: With NC(=S)N/N=C/c1cccnc1 as the compound, how does the Potency read?
A: inactive

Q: With CC(C)CC=O as the compound, how does the Potency read?
A: inactive

Q: Which Potency does the source give for O=C(O)c1cn(C2CC2)c2cc(Cl)c(F)cc2c1=O here?
A: inactive

Q: For Nc1nc(CC(=O)O)cs1, which Potency is on record?
A: inactive

Q: Which Potency does the source give for CCCOc1ccc2nc(NC(=O)OC)[nH]c2c1 here?
A: inactive

Q: With N#CCCNCCC#N as the compound, how does the Potency read?
A: inactive

Q: With CC/C(=C\C(=N/O)C(N)=O)C(C)[N+](=O)[O-] (stereo not given) as the compound, how does the Potency read?
A: inactive

Q: For CC(CN)CCCN (stereo not given), which Potency is on record?
A: inactive

Q: For COc1ccc([C@@H]2Sc3ccccc3N(CCN(C)C)C(=O)[C@@H]2OC(C)=O)cc1, which Potency is on record?
A: inactive

Q: Which Potency does the source give for CN(C)CCCNCCCN here?
A: inactive

Q: For O=c1[nH]cnc2ccccc12, which Potency is on record?
A: inactive

Q: Which Potency does the source give for c1ccc(-c2nc[nH]c2-c2ccccc2)cc1 here?
A: inactive

Q: For CC[C@]12CCCN3CCc4c(n(c5ccccc45)C(=O)C1)[C@@H]32, which Potency is on record?
A: inactive

Q: Which Potency does the source give for CN(C(=O)CCCOc1ccc2[nH]c(=O)ccc2c1)C1CCCCC1 here?
A: inactive

Q: For O=C(C(=O)c1ccc(Br)cc1)c1ccc(Br)cc1, which cAMP activity change is on record?
A: 5.87% [at 18.9 µM, hits give high values] (inactive)

Q: Which Potency does the source give for CCCCCCc1ccc(N)cc1 here?
A: inactive

Q: For CCCCCC(CO)CCC (stereo not given), which Potency is on record?
A: inactive

Q: Which Potency does the source give for CCCCCCCCCC=O here?
A: inactive

Q: Which Potency does the source give for ClC(Cl)(Cl)c1ccc(C(Cl)(Cl)Cl)cc1 here?
A: inactive

Q: For CC(=O)OC/C=C/c1ccccc1, which Potency is on record?
A: inactive

Q: Which Potency does the source give for CCOc1nc2cccc(C(=O)O)c2n1Cc1ccc(-c2ccccc2-c2nn[nH]n2)cc1 here?
A: inactive

Q: With CCN(CC)CCc1nc(-c2ccccc2)no1 as the compound, how does the Potency read?
A: inactive

Q: With CCCCCCCC/C=C\CCCCCCCC(N)=O as the compound, how does the Potency read?
A: inactive
